Reference: ChEMBL document CHEMBL3988442, “University of Dundee, Small-Polar-MMV Screening Library” (2021)

Assays:
[1] = molecular target: T1, Aspartate--tRNA(Asp/Asn) ligase (Mycobacterium tuberculosis (strain ATCC 25618 / H37Rv)) (UniProt P9WFW3); test: Assay for Asp RNA synthetase-1 from Mycobacterium tuberculosis; type: functional; set-up: scale not given: direction of the effect not stated beside the values; settings: 30 µM; also: in the data most compounds retested in dose-response had high values
T1 sequence (whole entry): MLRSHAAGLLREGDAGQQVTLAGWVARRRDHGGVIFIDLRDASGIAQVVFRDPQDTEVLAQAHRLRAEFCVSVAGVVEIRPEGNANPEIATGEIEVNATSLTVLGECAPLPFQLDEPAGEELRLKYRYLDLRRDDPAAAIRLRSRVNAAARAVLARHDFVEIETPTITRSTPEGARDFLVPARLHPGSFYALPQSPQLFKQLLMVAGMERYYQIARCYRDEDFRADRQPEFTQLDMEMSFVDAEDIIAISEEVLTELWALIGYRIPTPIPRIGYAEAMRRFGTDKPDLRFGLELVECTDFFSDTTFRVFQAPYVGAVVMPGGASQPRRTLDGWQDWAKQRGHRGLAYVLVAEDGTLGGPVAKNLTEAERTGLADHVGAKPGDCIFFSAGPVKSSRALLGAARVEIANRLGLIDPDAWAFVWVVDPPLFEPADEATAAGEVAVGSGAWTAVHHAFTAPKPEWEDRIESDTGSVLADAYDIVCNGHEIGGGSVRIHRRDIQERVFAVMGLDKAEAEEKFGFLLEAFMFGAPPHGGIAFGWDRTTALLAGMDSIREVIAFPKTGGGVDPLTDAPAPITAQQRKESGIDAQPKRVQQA

[2] = molecular target: Shiga toxin 2 (Escherichia coli O157:H7) (UniProt P09385+P09386); test: E. coli 0.157:H7 Shiga Toxin SOP - stx2 screening assay; type: functional; set-up: scale not given: direction of the effect not stated beside the values; settings: 30 µM

Row | SMILES | Percent Effect [1] | Percent Effect [2]
1 | CC(=O)Nc1nc(CN2CCCC2c2cnn(C)c2)cs1 (configuration not stated) | -1.4% | -28.6%
2 | CS(=O)(=O)NC[C@]12COC[C@H]1CN(C(=O)c1ccoc1)C2 | 0.452% | -5.39%
3 | CCN(Cc1cccc2c1OCO2)C(=O)C(C)c1cccnc1 (configuration not stated) | 1.18% | -4.53%
4 | COc1ncccc1CNC(=O)c1cccc(C)n1 | -1.63% | -24.7%
5 | Cc1csc(N2CCCN(C(=O)c3cnns3)CC2)n1 | 1.66% | -7.36%
6 | COCc1c(C(=O)O)nnn1Cc1cccc(C(F)(F)F)c1 | -5.23% | -31%
7 | Cc1cc(-c2cnc(N3CCNC(=O)C3)nc2-c2ccc(C)o2)on1 | -1.93% | -18.2%
8 | CC1CCN(Cn2nc(-c3ccc(F)cc3)oc2=O)CC1 | -0.789% | -14.8%
9 | Cc1oc(C)c(C(=O)N2CCCN(Cc3cscn3)CC2)c1C | -1.41% | 26.2%
10 | Cc1ccc(CN(C)C(=O)CN2CC(n3cccn3)C2)o1 | 1.26% | -26.8%
11 | c1cc(-c2noc(CN3CCn4c(nnc4C4CC4)C3)n2)co1 | -0.544% | 0.987%
12 | O=C1NCCN1C1CCN(CCc2cccs2)CC1 | -0.519% | 4.4%
13 | CCn1c(CN2CCCN(C(=O)OC)CC2)nc2c(F)cccc21 | -0.656% | 36.3%
14 | CCCNC(=O)Nc1cccc2c1CCN(S(C)(=O)=O)C2 | 6.02% | -15%
15 | CNC(=O)C1(c2cnccn2)CCCN1C(=O)c1ccn(C)n1 (configuration not stated) | -7.79% | -1.47%
16 | CN1CCCC(c2cccc(Cc3ccccc3Cl)n2)C1 (configuration not stated) | -5.43% | 6.38%
17 | CN(Cc1cnn(-c2ccccc2)n1)CC1CCCN1c1cccnn1 (configuration not stated) | 1.85% | 16%
18 | Cc1cc(C(=O)O)cc(S(=O)(=O)Nc2ccc3c(c2)OCO3)c1C | 11.6% | -48%
19 | O=C1CC(N(C(=O)c2ccc3c(c2)CCC3)C2CC2)C(=O)N1 (configuration not stated) | 0.714% | 6.53%
20 | O=C(Cc1ccc2c(c1)CCCC2)NCCc1ccccn1 | 2.5% | 29.1%
21 | CCC(C)(C)NC(=O)Cn1nc(C)nc1-c1cccc(C)c1 | 1.4% | 5.46%
22 | OCCn1cc(CN2CCN(CCOc3ccccc3F)CC2)cn1 | -0.699% | 24.4%
23 | Cc1ccc(-c2nc(CN3CCn4c(nnc4C4CC4)C3)co2)cc1 | -1.28% | 10.1%

Row | SMILES | Percent Effect [1] | Percent Effect [2]
24 | COc1cccc(C)c1C(=O)N1C[C@@H](CN(C)C)[C@@H](CO)C1 | 0.951% | -14.7%
25 | CCC1CCCCCN1C(=O)c1nnc2ccccc2c1N (configuration not stated) | -3.53% | -2.87%
26 | CSc1ccsc1C(=O)N1CCN(CC(C)(C)O)CC1 | 2.72% | -13.5%
27 | CN(C)S(=O)(=O)N1C[C@@H](Oc2ccccn2)[C@H]2OCCC[C@H]21 | 2.06% | -15.9%
28 | CCn1cc(CN2CCCn3nc(CCC(=O)NCCO)cc3C2)cn1 | 0.624% | -51%
29 | Cc1ccc(NC2CCN(C(=O)c3cc[nH]n3)CC2)nn1 | -1.83% | 18.1%
30 | Cc1ccccc1CNC(=O)Cc1c(C)nc2cc(=O)[nH]n2c1C | -0.856% | 17.8%
31 | COCCc1noc(CNCC2CCCN2c2cccnn2)n1 (configuration not stated) | 4.93% | -3.58%
32 | O=C1COC2(CCN(C(=O)c3ccco3)CC2)CN1Cc1ccccn1 | -2.5% | -3.41%
33 | Cc1nccc([C@H]2C[C@@H]3CCN(S(=O)(=O)N(C)C)C[C@H]3O2)n1 | 1.71% | 6.66%
34 | CS(=O)(=O)NCc1ncn2c1CN(C(=O)CC1CCCC1)CCC2 | -2.09% | -6.05%
35 | COc1cccc(F)c1C(=O)N1C[C@@H](CN(C)CCO)[C@@H](CO)C1 | -0.268% | -11.4%
36 | CN(C)CC1CN(C(=O)NCc2ccccc2)Cc2nccn2C1 (configuration not stated) | -0.114% | -2.62%
37 | Cc1ccccc1C(=O)N1CCOC2(CNCCOC2)C1 (configuration not stated) | -0.279% | -0.428%
38 | COc1cc(C)nc(N2CCN(C(=O)CCn3cc(C)cn3)CC2)n1 | -3.63% | 12%
39 | COCC(=O)N1CCO[C@H]2[C@H](OC)CC[C@@H]21 | 9.03% | 2.73%
40 | CCn1ncnc1C(C)NC(=O)C1CCN(C(=O)COC)CC1 (configuration not stated) | 6.73% | 11.1%
41 | Cc1nc([C@@H]2C[C@@H]3CCN(C(=O)c4ccnnc4)C[C@H]3O2)sc1C | 4.24% | -9.81%
42 | CCO[C@@H]1CO[C@@]2(CCCN(C(=O)c3ccc(OC)c(F)c3)C2)C1 | 2.11% | -23.8%
43 | N#Cc1ccnc(N2CCN(C(=O)Cc3ccc4c(c3)CCO4)CC2)c1 | 0.144% | 6.14%
44 | COc1ccc(CNC(=O)NC(C)Cn2cccn2)cc1O (configuration not stated) | -1.61% | 17.6%
45 | Cc1cc(N2CCCCCC2)n2nc(C)c(C)c2n1 | 0.167% | 19.6%
46 | CC(C)(C)c1ccc(C2(C(=O)NCCS(N)(=O)=O)CC2)cc1 | 13.3% | -15.1%
